Compounds with a hit are over-represented: about 3% of the library has one in this group of screens.
esBAF inh: inhibitors of esBAF chromatin remodeling in mouse ES cells. reporter increase, % at 12.5 µM. actives 2% (n = 350,000). Bmi1-luciferase knock-in reporter, 24 h; 100% = twice the neutral-well signal; in the data active means activation above about 40%;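 further: a rise in the Bmi1 reporter signal indicates esBAF inhibition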
MITF TRPM1 HTS: MITF TRPM1 promoter activation in melanoma cells; SK-MEL-5 TRPM1-promoter luciferase, 24 h; % of positive control, neutral wells = 0; activation, % at 12.5 µM; actives 0.75% (n = 300,000);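 active means mean activation of at least 80% with every replicate also reaching 80%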
Wnt bcat act: activators of Wnt/beta-catenin signaling; Wnt/beta-catenin reporter cell assay, activator, plate reader; activation, % at 9.35 µM; actives 1.2% (n = 300,000); AID 743398; in the data active means activation above about 30%, passing the limit was not always enough
Vif inh: HIV Vif inhibition; HEK293T cells, Vif self-association by quenched fluorescence, imaging, 24 h; inhibition, % at 7.49 µM; actives 0.35% (n = 340,000); in the data active means inhibition above about 50%, passing the limit was not always enough
PfHsp90 set2: growth inhibition of yeast expressing Plasmodium Hsp90; AID 504621; actives 0.32% (n = 310,000); inhibition, % at 9.4 µM; S. cerevisiae expressing PfHsp90, BacTiter-Glo ATP, 48 h; yeast lacking PDR1 and PDR3 efflux regulators;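 active means every replicate shows inhibition above about 80%, whatever the replicate mean, limit read from the data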
N-glyco inh: blocks N-linked glycosylation in D54 reporter cells | actives 0.23% (n = 360,000) | D54 ERlucT glycosylation luciferase reporter, 24 h; percent of 100 nM tunicamycin response | AID 588692 | reporter increase, % at 12.5 µM;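 active means mean luciferase reporter signal, scaled so untreated is 0 and the glycosylation-blocking control 100, at or above a set limit in every replicate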;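 further: luciferase carries N-glycosylation sites so blocking glycosylation raises the light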
Numbers stand for hits.

For N#Cc1ccc(C(=O)N2CCC3CC2c2cc(N4CCCCC4)ccc23)cc1 (stereo unspecified) the results were esBAF inh inactive, Wnt bcat act inactive, Vif inh inactive and N-glyco inh inactive.
Screening O=C(Nc1scc(-c2ccc(F)cc2)c1C(=O)O)c1ccco1 returned esBAF inh inactive, MITF TRPM1 HTS inactive, Vif inh inactive, PfHsp90 set2 inactive and N-glyco inh inactive.
For CCOc1ccc(NC(=O)c2csc3c2CCCC3)cc1 the results were esBAF inh 78, Wnt bcat act 46, Vif inh inactive, PfHsp90 set2 inactive and N-glyco inh inactive.
`COc1ccc(/C=C/C(=O)Nc2ccccc2C(=O)O)cc1` gave esBAF inh inactive, MITF TRPM1 HTS inactive, Wnt bcat act inactive, Vif inh inactive, PfHsp90 set2 inactive and N-glyco inh inactive.
For Cc1ccc(C2=N/C(=C\N(C)C)C(=O)O2)cc1 the results were esBAF inh inactive, MITF TRPM1 HTS 94, PfHsp90 set2 inactive and N-glyco inh inactive.
`COc1ccc2c(c1)CCc1c-2n[nH]c1C(=O)NCCC(C)C` gave esBAF inh inactive, MITF TRPM1 HTS inactive, Wnt bcat act 31, Vif inh inactive, PfHsp90 set2 inactive and N-glyco inh inactive.
For CC(C)N1C(=O)/C(=C\c2nc3ccccc3c(=O)[nH]2)c2ccccc21 the results were esBAF inh inactive, MITF TRPM1 HTS inactive, Wnt bcat act inactive, Vif inh inactive, PfHsp90 set2 97.8 and N-glyco inh inactive.
Cc1ccc(S(=O)(=O)N2CCC[C@H]2C(=O)OCC(=O)Nc2ccc3c(c2)OCO3)cc1 was read as esBAF inh inactive, MITF TRPM1 HTS inactive, Wnt bcat act inactive, Vif inh inactive, PfHsp90 set2 inactive and N-glyco inh inactive.
CN1c2ccc(-c3cccc(C#N)c3)cc2[C@@H]2[C@@H](CCN2S(=O)(=O)c2ccccc2F)[C@@H]1CO was read as esBAF inh inactive.
For Brc1ccc(/C=N/Nc2ccccc2)cc1 the results were MITF TRPM1 HTS 84.1, Wnt bcat act inactive, Vif inh inactive, PfHsp90 set2 inactive and N-glyco inh inactive.
Screening NCCNC(=O)c1c(NC(=O)c2ccccc2)sc2c1CCCC2 returned esBAF inh 68.5, MITF TRPM1 HTS inactive, Wnt bcat act inactive, Vif inh inactive, PfHsp90 set2 inactive and N-glyco inh inactive.
Screening Fc1ccc(COc2ccc(-c3nnco3)cc2)c(Cl)c1 returned esBAF inh inactive, MITF TRPM1 HTS inactive, Wnt bcat act inactive, Vif inh inactive, PfHsp90 set2 inactive and N-glyco inh inactive.
`COC(=O)c1ccc2nc(Nc3nc4ccc(F)cc4s3)sc2c1` gave esBAF inh inactive, MITF TRPM1 HTS inactive, Wnt bcat act inactive, Vif inh inactive, PfHsp90 set2 inactive and N-glyco inh inactive.
`COc1ccccc1NC(=O)c1cc2ccccc2o1` gave esBAF inh 72, MITF TRPM1 HTS inactive, Vif inh inactive, PfHsp90 set2 inactive and N-glyco inh inactive.
CCc1ccc(/C=C2\SC(=S)N(CCC(=O)NCCCN3CCOCC3)C2=O)cc1 was read as esBAF inh inactive, MITF TRPM1 HTS inactive, Wnt bcat act inactive, Vif inh inactive, PfHsp90 set2 inactive and N-glyco inh inactive.
For O=C(c1cccs1)N(CCN1CCCCC1)CC1CCCN(C2CCCC2)C1 (stereo unspecified) the results were esBAF inh inactive, MITF TRPM1 HTS inactive, Wnt bcat act inactive, Vif inh inactive, PfHsp90 set2 inactive and N-glyco inh inactive.
CN(C)c1ccc(C(=O)Nc2cccc(S(=O)(=O)N3CCCC3)c2)cc1 was read as esBAF inh 62, MITF TRPM1 HTS inactive, Wnt bcat act inactive, Vif inh inactive, PfHsp90 set2 inactive and N-glyco inh inactive.
CN1C(=O)/C(=C/C=C2\SCCN2C)N(C)C1=S was read as esBAF inh 66, MITF TRPM1 HTS inactive, Wnt bcat act inactive, Vif inh inactive, PfHsp90 set2 inactive and N-glyco inh inactive.
COc1ccc(CNCc2ccco2)cc1OCc1ccccc1 was read as esBAF inh inactive, MITF TRPM1 HTS inactive, Vif inh inactive, PfHsp90 set2 inactive and N-glyco inh inactive.
`O=C(N/N=C/c1ccc2c(c1)OCO2)c1ccccn1` gave esBAF inh inactive, MITF TRPM1 HTS inactive, Wnt bcat act inactive, Vif inh inactive and N-glyco inh inactive.
`COc1cccc(N=c2oc3ccccc3cc2-c2nc3ccccc3[nH]2)c1` gave esBAF inh inactive, MITF TRPM1 HTS inactive, Wnt bcat act 46.7, Vif inh inactive, PfHsp90 set2 inactive and N-glyco inh inactive.
`CCCC(=O)N1CCN(c2nc3ccc(Cl)cc3s2)CC1` gave esBAF inh 52, MITF TRPM1 HTS inactive, Wnt bcat act inactive, Vif inh inactive, PfHsp90 set2 inactive and N-glyco inh inactive.
`CC(C)c1nnc(NC(=O)c2cccc(NC(=O)C(F)(F)F)c2)s1` gave MITF TRPM1 HTS inactive, Wnt bcat act 35, Vif inh inactive, PfHsp90 set2 inactive and N-glyco inh inactive.
`CC(C)(C)C(=O)N/C(N)=N/c1nc2ccccc2o1` gave esBAF inh inactive, MITF TRPM1 HTS inconclusive, Wnt bcat act 65.4, Vif inh inactive, PfHsp90 set2 inactive and N-glyco inh inactive.
For CC(=O)N1CCN(CCN2C(C)=CC(=C(C#N)C#N)C=C2C)CC1 the results were esBAF inh inactive, MITF TRPM1 HTS inactive, Wnt bcat act inactive, Vif inh inactive, PfHsp90 set2 inactive and N-glyco inh inactive.
For CC1(C)Nc2ccccc2C(=O)N1c1ccc(Br)cc1 the results were Wnt bcat act 65.6, Vif inh inactive, PfHsp90 set2 inactive and N-glyco inh inactive.
For CC(=O)NS(=O)(=O)c1ccc(N=NN2CCCCC2)cc1 the results were MITF TRPM1 HTS inactive, Wnt bcat act inactive, Vif inh inactive, PfHsp90 set2 inactive and N-glyco inh inactive.
Screening COc1ccc(C(=O)NCCc2c[nH]c3ccccc23)cc1S(=O)(=O)N1CCOCC1 returned esBAF inh inactive, MITF TRPM1 HTS inactive, Vif inh inactive, PfHsp90 set2 inactive and N-glyco inh inactive.
CC(NC(=O)/C=C/c1ccc(Br)cc1)c1ccc(Cl)cc1 (stereo unspecified) was read as esBAF inh inactive, MITF TRPM1 HTS inactive, Wnt bcat act inactive, Vif inh inactive, PfHsp90 set2 inactive and N-glyco inh inactive.
Screening S=C(Nc1ccc2nsnc2c1)N1CCCC1 returned esBAF inh 81, MITF TRPM1 HTS inactive, Wnt bcat act inactive, Vif inh inactive, PfHsp90 set2 inactive and N-glyco inh inactive.
Fc1ccc(-n2nnc(-c3cccnc3)n2)cc1 was read as esBAF inh 62, MITF TRPM1 HTS inactive, Wnt bcat act 32, Vif inh inactive, PfHsp90 set2 inactive and N-glyco inh inactive.
For O=C(CCN1C(=O)S/C(=C\C=C\c2ccccc2)C1=O)Nc1ccc(O)cc1 the results were esBAF inh 93.2, MITF TRPM1 HTS inactive, Wnt bcat act inactive, Vif inh inactive, PfHsp90 set2 inactive and N-glyco inh inactive.
For Cc1cc(CN(C)C(=O)c2ccc3nc(Cc4ccccc4F)oc3c2)on1 the results were MITF TRPM1 HTS 98, Wnt bcat act inactive, Vif inh inactive, PfHsp90 set2 inactive and N-glyco inh inactive.
Screening CCNC(=O)C[C@H]1CC[C@@H]2[C@@H](COc3ccc(NC(=O)NC(C)C)cc3C(=O)N2C)O1 returned esBAF inh inactive.
Screening CC(C)C(c1nnnn1C1CCCC1)N1CCN(C(=O)c2ccco2)CC1 (stereo unspecified) returned esBAF inh inactive, MITF TRPM1 HTS inactive, Wnt bcat act inactive, Vif inh inactive, PfHsp90 set2 inactive and N-glyco inh inactive.

Screening results (PubChem BioAssay)
